About 64,000 (15%) of roughly 420,000 compounds were called active. Roughly 27% stayed inconclusive and do not appear here. The call rests on the fitted dose curve; in most records, active means well fitted inhibition curve with a large enough effect; inconclusive means small, poorly fitted or top-dose-only effect; inactive means flat fitted curve, though single readings scatter. Only a sample is shown. A call without a number means that no potency is given here.
Experiment: qHTS for Inhibitors of human tyrosyl-DNA phosphodiesterase 1 (TDP1): qHTS in cells in absence of CPT; further: nearly all actives have a fitted effect of over 55% in size
Details: DT40 Tdp1-/- hTDP1 cells, no CPT, ATP luminescence, 48 h; activity change, negative = growth inhibition: at 46.2 µM (top of the series)
Method in brief: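 No-CPT arm: Tdp1-/-;hTDP1 DT40 cells (400/well) plus compounds, incubated ≥48 hr at 37 °C. Readout CellTiter-Glo luminescence.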
In the case of `Cc1ccc(NC(=O)C(CC(=O)O)C2CCCO2)c(C)c1` (stereo unspecified), the Potency is reported as “inactive”. In the case of `CC(C)CCn1cnc2c1c(=O)n(CC(=O)NC(N)=O)c(=O)n2Cc1ccccc1`, the Potency is reported as “inactive”. With `Cn1c(=O)c2cc(NC(=O)NCCc3cccs3)ccc2n1Cc1cccc(C(F)(F)F)c1` the Potency was 23.1 µM (active). In the case of `O=C(NCCCCO)C(F)(F)C(F)(F)C(F)(F)C(=O)NCCCCO`, the Potency is reported as “inactive”. With `O=C1Nc2cc(Cl)c(Cl)cc2N(O)N1c1cc(Cl)cc(Cl)c1` the Potency was “inactive”. For `OC(COc1ccc(Br)cc1)CN1CCCC1` (stereo unspecified), the Potency was “inactive”. In the case of `Cc1ccc(-c2cc(C(=O)Oc3ccccc3Cl)no2)cc1C`, the Potency is reported as “inactive”. In the case of `COc1ccc(-c2noc(-c3ccc(N4CCN(c5ccccc5)CC4)c([N+](=O)[O-])c3)n2)cc1OC`, the Potency is reported as 7.31 µM (active). With `O=C(O)c1ccccc1-c1cccc2nncn12` the Potency was “inactive”. With `O=C(CCS(=O)(=O)Cc1ccccc1)Nc1ccc2c(c1)OCCO2` the Potency was “inactive”. With `CCOc1ccc(C(C)NC(=O)CN2C(=O)NC3(CCCCC3)C2=O)cc1OCC` (stereo unspecified) the Potency was “inactive”. For `COc1ccc(CN2CCCCC2C)cc1OC` (stereo unspecified), the Potency was “inactive”. For `CC(=O)c1cnc(-c2ccccc2)s1`, the Potency was “inactive”. For `Cc1c(C(=O)OCC(=O)N2CCCC2=O)oc2ccccc12`, the Potency was “inactive”. With `COc1ccc2oc(=O)c(C(=O)N3CCCC3)cc2c1` the Potency was “inactive”. With `CCOc1cc(NC(=O)c2ccco2)c(OCC)cc1NC(=O)COc1ccccc1` the Potency was 4.61 µM (active). For `COc1ccc(C(=O)C2CCCN(S(=O)(=O)c3cccc(C)c3)C2)c(C)c1` (stereo unspecified), the Potency was 18.4 µM (active). In the case of `Brc1nc2ncnc(NCc3ccco3)c2[nH]1`, the Potency is reported as “inactive”. With `CS(=O)(=O)N1CCC[C@@]2(CCN(c3ccncc3)C2)C1` the Potency was “inactive”. For `O=C1C2C3C=CC(C4CC34)C2C(=O)N1/N=C/c1ccc(-c2ccccc2[N+](=O)[O-])o1` (stereo unspecified), the Potency was 18.4 µM (active). In the case of `Cc1ccccc1OCC(=O)NNC(=O)c1cc(S(=O)(=O)N(C)C)ccc1N1CCCC1`, the Potency is reported as “inactive”. For `CSc1ncccc1C(=O)Nc1cccc(S(=O)(=O)N2CCOCC2)c1`, the Potency was “inactive”. With `CCN(CC)CCNC(=O)Cn1cnc2sc(C)c(S(=O)(=O)N3CCOCC3)c2c1=O` the Potency was “inactive”. In the case of `COc1ccc2c(C)cc3nnnn3c2c1`, the Potency is reported as “inactive”. In the case of `O=C(COC(=O)c1ccc2c(c1)OCCO2)NCc1ccccc1`, the Potency is reported as “inactive”. In the case of `Cc1oc(CC(C)C)c(CN2CCCC2)c1C(=O)O`, the Potency is reported as “inactive”. In the case of `Cc1ccc2nc(N3CCN(C(=O)c4ccco4)CC3)sc2c1`, the Potency is reported as “inactive”. In the case of `O=C(Cc1ccc(Cl)cc1)Nc1ccc2nn(-c3ccc(Cl)cc3)nc2c1`, the Potency is reported as “inactive”. For `COc1cccc(C(=O)Nc2ccc(N3CCCC3)cc2)c1`, the Potency was 8.2 µM (active). With `Cc1c(C)n(Cc2ccc(Cl)cc2)c2ccc(C(=O)NCCc3ccc(S(N)(=O)=O)cc3)cc12` the Potency was 25.9 µM (active). In the case of `CCOc1ncccc1C(=O)OCc1cn2cc(Cl)ccc2n1`, the Potency is reported as “inactive”. With `CCc1ccc(NC(=O)Cn2c(=O)n(CCC(=O)NCc3ccc4c(c3)OCO4)c(=O)c3ccccc32)cc1` the Potency was 9.2 µM (active). With `O=c1[nH]c(SCc2ccccc2)nnc1-c1ccccc1` the Potency was “inactive”. For `CC(C)n1c(=O)[nH]c2cc(C(=O)Nc3ccccc3)ccc21`, the Potency was “inactive”. In the case of `O=S(=O)(c1ccc(Cl)s1)N1CCC2(CC1)OCCO2`, the Potency is reported as “inactive”. For `Cc1ccccc1N1CCN(CCCOc2ccc3c(C)cc(=O)oc3c2)CC1`, the Potency was 16.4 µM (active). For `COc1ccc(OCCC(=O)c2ccc(OC)cc2)cc1`, the Potency was 2.59 µM (active). For `Cc1cc(NC(=O)CSc2nnc(-c3ccc(Cl)s3)o2)no1`, the Potency was 16.4 µM (active). In the case of `CC(=O)c1cccc(NC(=S)N2CCN(S(C)(=O)=O)CC2)c1`, the Potency is reported as “inactive”. In the case of `CCN(CC)c1cc(NC2CCCCC2)c2c3c(onc13)-c1ccccc1C2=O`, the Potency is reported as 18.4 µM (active). In the case of `COc1ccc(N(CC(=O)Nc2cccc3ccccc23)S(C)(=O)=O)c(OC)c1`, the Potency is reported as “inactive”. For `COCCOC(=O)C1=C(C)NC(=O)CC1c1cc2c(cc1Br)OCO2` (stereo unspecified), the Potency was “inactive”. For `Cc1ccc(O)c(NC(=O)c2cc(-c3ccc(F)cc3)no2)c1`, the Potency was “inactive”. With `CCOC(=O)Nc1ccc2c(c1)N(C(=O)CCCl)c1ccccc1[S@]2=O` the Potency was 3.66 µM (active). In the case of `COc1ccc(C2/C(=C(/O)c3ccccc3)C(=O)C(=O)N2C)c(OC)c1` (stereo unspecified), the Potency is reported as “inactive”. With `Cc1ccnc(NC(=O)CCNS(=O)(=O)c2ccc(C)c(C)c2)c1` the Potency was “inactive”. With `COc1cc(C)nc(N2CCCC(C(=O)NCC(C)C)C2)n1` (stereo unspecified) the Potency was “inactive”. With `CC1CCC(NC(=O)CN(C)S(=O)(=O)c2ccc3c(c2)c(=O)n(C)c(=O)n3C)CC1` (stereo unspecified) the Potency was “inactive”. With `CC(C)=C1SC(N2CCN(c3cccc(C)c3)CC2)=NC1=O` the Potency was 20.6 µM (active). For `CC(=O)c1nn(-c2cccc(C(F)(F)F)c2)c(=O)[nH]c1=O`, the Potency was “inactive”. In the case of `CC(=O)c1cccc(-c2cnc3c(NC=O)cc(-c4ccccc4Oc4ccccc4)cn23)c1`, the Potency is reported as 14.6 µM (active). With `COc1ccc([C@H]2CC(=O)C=C(c3ccc(CO)cc3)C2)cc1` the Potency was “inactive”. With `NS(=O)(=O)c1ccc(NC2=CC(c3ccc(F)cc3)N(c3ccc(S(N)(=O)=O)cc3)C2=O)cc1` (stereo unspecified) the Potency was “inactive”. With `COC(=O)Cn1nc(-c2ccccc2)c2cc(Cl)ccc21` the Potency was “inactive”. With `CCCCC(=O)N1CC2(C)CN(C(=O)CCCC)CC(C)(C1)C2=O` the Potency was “inactive”. With `CCOC(=O)Nc1sc(C(=O)N(C)C)c(C)c1C(=O)OCC` the Potency was “inactive”. For `CCCCc1nn2c(=O)cc(COC(=O)c3ccccc3NC(=O)C(C)(C)C)nc2s1`, the Potency was “inactive”. In the case of `O=S(=O)(NCc1ccccn1)c1ccc(F)cc1`, the Potency is reported as “inactive”. For `Nc1nnc(SCn2nnc3ccccc3c2=O)s1`, the Potency was “inactive”. For `COc1cccc(C2C(C(=O)Nc3ccc(C)cc3C)=C(C)Nc3c(C(=O)Nc4ccccc4)cnn32)c1` (stereo unspecified), the Potency was “inactive”. For `COc1ccc(Cl)cc1NC(=O)CNc1ccccc1F`, the Potency was “inactive”. For `Cc1nnc(SCc2cccc(Cl)c2)n(N)c1=O`, the Potency was “inactive”. For `COc1cccc(Oc2ccc(N)cc2)c1`, the Potency was “inactive”. For `CCOc1cc(/C=C(/C#N)c2ccc(Cl)cc2)cc(Cl)c1OCC(=O)O`, the Potency was “inactive”. For `Cc1noc(C)c1NC(=O)Nc1ccc2c(c1)C(=O)N([C@H](C)CO)C[C@H](C)[C@@H](CN(C)S(=O)(=O)c1cn(C)cn1)O2`, the Potency was “inactive”. For `CCNC(=O)C1(C)CCCN(C(=O)c2ccc3ccccc3n2)C1` (stereo unspecified), the Potency was “inactive”. In the case of `COc1cc(OC)cc(C(=O)NC(=S)N2CCN(c3ccc(C(F)(F)F)cc3[N+](=O)[O-])CC2)c1`, the Potency is reported as 16.4 µM (active). With `Cc1cccc(OCCSc2nc3ccc(NC(=O)COc4ccccc4C)cc3s2)c1` the Potency was “inactive”. With `CC1(C)Oc2ccc(C(=O)N3CCOCC3)cc2N(CC(=O)Nc2ccccc2)C1=O` the Potency was “inactive”. With `O=C(Nc1cccc(S(=O)(=O)Nc2ccc(Cl)cc2)c1)c1ccc2c(c1)OCCO2` the Potency was 10.3 µM (active). In the case of `O=C(CSc1nnc(SCc2ccc(F)cc2)s1)Nc1ccc(C(=O)O)cc1`, the Potency is reported as “inactive”. In the case of `CSc1nn(Cc2cccc(C)c2)c(N)c1S(=O)(=O)c1ccccc1`, the Potency is reported as 18.4 µM (active). In the case of `Cc1cccc(N(CC(=O)N2CCCC2)S(C)(=O)=O)c1C`, the Potency is reported as “inactive”. With `CNS(=O)(=O)c1ccc(NC(=O)C2CC(=O)N(c3ccc(Cl)cc3)C2)cc1` (stereo unspecified) the Potency was “inactive”. In the case of `c1ccc(-c2nc(NCc3ccco3)c3ccccc3n2)cc1`, the Potency is reported as 23.1 µM (active). In the case of `CC(=O)c1ccc2c(c1)c1ccccc1n2CC(C)C`, the Potency is reported as “inactive”. For `O=C(O)CCC(=O)N(Cc1ccco1)c1nc(-c2ccccc2)cs1`, the Potency was “inactive”. For `CN(CCc1ccccn1)C(=O)c1ccc(OC2CCN(CCc3ccccc3)CC2)cc1`, the Potency was “inactive”. With `COc1ccc(C(=O)NCc2ccccc2C)cc1S(=O)(=O)NC1CCCC1` the Potency was “inactive”. With `C=CCNC(=S)/N=c1/ccccn1Cc1ccccc1` the Potency was 1.84 µM (active). In the case of `COc1ccc(OCC(=O)N2CCN(C(=O)c3cccs3)CC2)cc1`, the Potency is reported as “inactive”. With `O=C(Nc1ccnn1C1CCN(C/C=C/c2ccc(F)cc2)CC1)C1CCCC1` the Potency was “inactive”. In the case of `O=C(CCc1ccccc1F)N1CCN(c2ccccc2)CC1`, the Potency is reported as “inactive”. In the case of `COc1ccc2[nH]c3ccc(OC)cc3c2c1`, the Potency is reported as “inactive”. With `COc1ccc(CN(C(=O)CSc2nnc(-c3ccc(OC)c(OC)c3)o2)c2ccc(F)cc2)cc1` the Potency was 23.1 µM (active). With `C[C@@H]1CN([C@@H](C)CO)C(=O)CCCn2cc(nn2)CO[C@H]1CN(C)S(=O)(=O)c1ccc(-n2cccn2)cc1` the Potency was “inactive”. With `O=C1NC[C@H](CCCCN2C[C@H](Cc3ccccc3)N(Cc3ccccc3)C(=O)C2=O)N(CCc2ccc(O)cc2)C1=O` the Potency was “inactive”. In the case of `CNC(=O)CSc1nnnn1-c1ccc(C)cc1C`, the Potency is reported as “inactive”. For `Cc1ccc(C)c(NC(=O)c2cc(-c3cc(C)cc(C)c3O)n[nH]2)c1`, the Potency was 13 µM (active). In the case of `COc1ccccc1CN1CC(C(=O)NCCc2cn[nH]c2)CCC1=O` (stereo unspecified), the Potency is reported as “inactive”. With `Cc1ccc(Cc2nc(-c3cccc(C)c3)no2)cc1` the Potency was “inactive”. With `CCC(=O)NNc1cc(=O)c2c(=O)n(C)c(=O)n(C)c2[nH]1` the Potency was “inactive”. With `CC(=O)C1C(c2cccc(Oc3ccccc3)c2)NC(=O)NC1(O)C(F)(F)F` (stereo unspecified) the Potency was “inactive”. With `CC1=C(C(=O)OC2CCCCC2)C(c2ccccc2F)NC(=O)N1` (stereo unspecified) the Potency was “inactive”. With `Cc1noc(COc2ccccc2OCc2onc(C)c2Cl)c1Cl` the Potency was “inactive”. In the case of `CCCOc1ccc(NC(=O)C2CCCNC2=O)cc1` (stereo unspecified), the Potency is reported as “inactive”. With `COC(=O)c1ccccc1NC(=O)CSc1nnnn1C` the Potency was “inactive”. For `COc1ccc(C(=O)NCC(c2ccc(N(C)C)cc2)N2CCc3ccccc32)c(OC)c1` (stereo unspecified), the Potency was 20.6 µM (active). In the case of `O=C(Cn1cc(C(=O)C2CC2)c2ccccc21)Nc1ccccc1Cl`, the Potency is reported as “inactive”. For `Cc1ccc(NC(=S)NCCN2CCOCC2)cc1`, the Potency was “inactive”. For `CN(C)/C=C(\C#N)C(=O)c1cccnc1Oc1cccc(F)c1`, the Potency was “inactive”. For `COc1ccc(C)cc1N(C)C(=O)c1c(C)oc2ncnc(N3CCOCC3)c12`, the Potency was “inactive”. With `CCc1[nH]nc(C(=O)N2CCCC(CNS(=O)(=O)c3cccs3)C2)c1C` (stereo unspecified) the Potency was “inactive”. In the case of `COC(=O)CC1=NN(c2nc(C)cc(C)n2)C(=O)C1`, the Potency is reported as “inactive”. With `Cn1cnnc1SCC(=O)NNC(=O)COc1ccc(Br)cc1` the Potency was “inactive”. With `Cc1cc(C(C)(C)C)cc(C)c1N` the Potency was “inactive”.

From PubChem BioAssay AID686978 (National Center for Advancing Translational Sciences (NCATS), 2013)
Potency means the concentration at half of the fitted maximal effect.
